High-throughput results: PubChem BioAssay, several laboratories
AddAB inh – growth inhibition of E. coli expressing H. pylori AddAB, primary screen, AddAB inhibitor project, absorbance; inhibition, % at 11.9 µM; 330,000 tested, 0.29% active; AID 435030, 2010; in the data active = inhibition above about 12%
phage Ecoli inh – growth loss of phage-infected E. coli, primary screen, RecBCD inhibitor project, absorbance, with phage, HTS; inhibition, % at 11.9 µM; 360,000 tested, 0.26% active; AID 651602, 2012; in the data active = inhibition above about 11%
E coli growth-1 – E. coli growth inhibition, primary screen, OD600; OD600 absorbance (no concentration beside the values); Escherichia coli growth, 23 h; active compounds read low; AID 1053175, 2014; 330,000 tested, 0.21% active;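 active = OD600 absorbance below the run mean of sample wells minus 3.6 SD, in any replicate, cut at about 0.56 in these data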
Tat export inh – E. coli Tat export inhibitors, primary screen, MC4100, TorA-mCherry reporter, fluorescence, single point; inhibition, % at 10 µM; 340,000 tested, 0.036% active;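 active = mean replicate inhibition at least 50% and at least half of replicates individually reaching 50%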;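 also: exported cargo escapes ClpAP degradation while cytoplasmic cargo is degraded and loses fluorescence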
E coli growth-2 – E. coli V3065 growth inhibition, primary screen, counter-screen for AddAB inhibitor project, absorbance, OD600; 330,000 tested, 0.27% active; 18 h; inhibition, % at 11.9 µM; AID 449728, 2010;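 active = inhibition above the campaign's mean inhibition across all tested compounds plus 3 SD, cut at about 9.9% in these data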;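 also: uninfected addAB+ strain grown without phage in ampicillin broth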
AddAB confirm – growth loss of phage-infected E. coli expressing H. pylori AddAB, confirmation, AddAB inhibitor project, absorbance, E. coli V3065, T4 phage, triplicate. OD; T4 phage with gene 2 nonsense mutations. shares compounds with AddAB inh. 880 tested, 64% active. inhibition, % at 11.9 µM;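 active = mean inhibition above a set limit taken from the earlier primary screen, cut at about 13% in these data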;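 also: higher means less bacterial growth since AddAB block lets phage replicate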
RecBCD counter – growth loss of RecBCD+ E. coli with mutant T4 phage, counter-screen for AddAB inhibitor project, absorbance, V66 E. coli. shares compounds with AddAB inh. inhibition, % at 11.9 µM. 880 tested, 73% active. OD growth. AID 488955, 2010;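 active = mean inhibition above the mean of solvent-only control wells plus 3 SD, cut at about 4% in these data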;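 also: optical density read after an 18 h incubation at 37 °C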
Bact viability – bacterial viability inhibition counter-screen, confirmation, counter-screen for AddAB inhibitor project, absorbance | shares compounds with AddAB inh | absorbance (AddAB counterscreen) | inhibition, % at 11.9 µM | 880 tested, 35% active | AID 488956, 2010; in the data active = inhibition above about 25%
A number is an active result; i = inactive; nt = not tested or not shown. Hits are enriched below; roughly 0.5% of the tested compounds scored in any of these assays.

SMILES	AddAB inh	phage Ecoli inh	E coli growth-1	Tat export inh	E coli growth-2	AddAB confirm	RecBCD counter	Bact viability
O=C1CCCc2nc(N3CCCCC3)sc21	i	i	i	i	i	nt	nt	nt
Cc1ccc(S(=O)(=O)N2CCCC(C(=O)NCC(C)C)C2)cc1 (configuration not stated)	i	i	i	i	i	nt	nt	nt
CCC[C@@H](CN1CCC[C@H]1CN1C(N)=NC[C@@H]1Cc1ccccc1)N1C[C@@H]([C@H](C)CC)N(CCCC2CCCC2)C1=N	26	nt	nt	96	22	14	13	i
CNC[C@@H](CC1CCCCC1)NC[C@H](CC(C)C)NCCc1cccc(C(F)(F)F)c1	i	i	nt	i	i	nt	nt	nt
O=c1oc(Nc2cccc(F)c2)nc2ccccc12	i	i	i	i	i	nt	nt	nt
COc1ccc(-n2nc(C(=O)NCC(=O)Nc3cccc(Cl)c3)c3ccccc3c2=O)cc1OC	i	i	i	i	i	nt	nt	nt
CC1(C)O[C@@H]2[C@H](O1)[C@@H](O)C[C@H]2n1cnc2c(Cl)ncnc21	nt	i	nt	nt	nt	nt	nt	nt
Cn1nc([N+](=O)[O-])c(C(C#N)c2ccccn2)c(Cl)c1=O (configuration not stated)	13	i	i	i	i	41	6.1	i
CCc1ccc(C(=O)NN=C(C)c2cccnc2)s1	nt	nt	i	nt	nt	nt	nt	nt
COc1cc(NC(=O)c2ccc([N+](=O)[O-])o2)ccc1NC(=O)c1ccco1	16	i	i	i	12	74	6.7	i
CCN1CCN(C(c2cccs2)C(C)NC(=O)NC2CCCCC2)CC1 (configuration not stated)	i	i	i	i	i	nt	nt	nt
CCCCCCCCN1C(CC(=O)O)c2cc(C(F)(F)F)ccc2S1(=O)=O (configuration not stated)	nt	nt	i	nt	nt	nt	nt	nt
CCN1C(=O)c2cccc3c(NC(=O)c4ccc(S(=O)(=O)N5CCOCC5)cc4)ccc1c23	i	i	i	i	i	nt	nt	nt
COc1ccc(NC(=O)C2CCOC2=O)cc1 (configuration not stated)	i	i	i	i	i	nt	nt	nt
COc1cc(C=O)ccc1OS(=O)(=O)c1ccc(NC(C)=O)cc1	i	i	i	i	i	nt	nt	nt
COc1cnc(-c2ccccn2)nc1Sc1ccccc1	14	i	i	i	i	i	i	i
COc1ccc(N=Nc2c(C)[nH][nH]c2=O)cc1	i	i	i	i	i	nt	nt	nt
CCCOc1ccccc1C=NNc1ccnc(=O)[nH]1	nt	nt	i	nt	nt	nt	nt	nt
Cc1nnc(N2CCN(Cc3ccccc3)CC2)[nH]c1=O	i	i	i	i	i	nt	nt	nt
CCOc1ccc(NC(=O)CCC(=O)N2CCSc3ccccc32)cc1	19	i	i	i	i	i	i	i
COc1cc(NS(=O)(=O)c2ccc(NC(=O)c3ccco3)cc2)nc(OC)n1	63	i	i	i	i	i	i	i
O=C(NCCC1=CCCCC1)C1CCN(C(=O)Cc2ccccc2)CC1	98	i	i	i	98	i	i	i
Oc1cc(-c2ccc(N3CCCCC3)nc2)cc2cccnc12	16	nt	nt	i	15	i	15	i
CCC(c1nnnn1CS(=O)(=O)c1ccc(C)cc1)N1CCN(c2nc3ccccc3s2)CC1 (configuration not stated)	44	i	i	i	32	i	i	i
O=[N+]([O-])c1ccc(/C=N\NS(=O)(=O)c2ccc(F)cc2)o1	93	i	nt	i	20	99	8.0	54
SMILES	AddAB inh	phage Ecoli inh	E coli growth-1	Tat export inh	E coli growth-2	AddAB confirm	RecBCD counter	Bact viability
COc1ccc(S(=O)(=O)N/N=C\c2ccc([N+](=O)[O-])o2)c(OC)c1	30	i	nt	i	24	100	8.3	40
COC(=O)Nc1ccc(S(=O)(=O)Nc2ncccn2)cc1	i	i	i	i	i	nt	nt	nt
CC(C)CCCC(C)CCOC(=O)CN1CCCC1 (configuration not stated)	i	i	i	i	i	nt	nt	nt
CC(C)c1ccc(NC(=S)NC2CCCCCC2)cc1	98	i	i	i	87	i	i	i
O=C(NCCC1=CCCCC1)C1CCN(S(=O)(=O)c2ccccc2)CC1	i	i	i	i	i	nt	nt	nt
O=C(COc1ccccc1)NN=Cc1ccc([N+](=O)[O-])o1	nt	nt	i	nt	nt	nt	nt	nt
O=c1c2ccccc2nc(/C=C/c2ccc([N+](=O)[O-])o2)n1CCCO	31	i	i	i	20	98	11	41
O=C(NC(Cc1ccc2c(c1)OCO2)C(=O)NC(Cc1ccccc1)C(=O)O)c1ccccc1 (configuration not stated)	97	i	i	i	93	i	i	i
Cc1c(/C=N/O)c2ccccn2c1C=O	i	i	nt	i	i	nt	nt	nt
CCc1cccc(NC(=O)CCCSc2nc3ccccc3[nH]2)c1	12	i	i	i	i	i	i	i
CCOc1ccc(CN(C)Cc2cc(=O)oc3cc(C)c(Cl)cc23)cc1	20	i	i	i	15	i	i	i
CCOC(=O)N1CCN(c2cc(=O)n(-c3ccc(C)cc3)c(=O)[nH]2)CC1	97	i	i	i	22	i	i	i
CN(C)C(=O)/C(=C\c1ccc(-c2cccc([N+](=O)[O-])c2)o1)NC(=O)c1ccccc1	i	i	i	i	i	nt	nt	nt
O=C(NCCS(=O)(=O)NCc1ccccc1)c1ccccc1	i	i	i	i	i	nt	nt	nt
NC(=S)n1[nH]c(-c2ccc([N+](=O)[O-])cc2)c(N=Nc2cccc(Cl)c2)c1=O	nt	i	i	i	nt	nt	nt	nt
O=C(c1ccco1)N1CCN(C(=O)C(Sc2ccccc2)c2ccccc2)CC1 (configuration not stated)	i	i	i	i	i	nt	nt	nt
CSc1nc(C)cc(SCCO)n1	i	i	i	i	i	nt	nt	nt
COc1ccc(S(=O)(=O)N2CCC(C(=O)NCCc3ccc(OC)c(OC)c3)CC2)cc1	nt	i	nt	nt	nt	nt	nt	nt
Oc1ccc(/C=N/N=C/c2ccc(O)c(O)c2)cc1O	34	i	nt	i	i	i	i	i
CCCCOc1ccc(Cc2cnc(N)nc2N)cc1	14	i	0.34	i	12	13	9.2	i
COc1ccc(NC(=O)Cn2cc(C(C)=O)c3ccccc32)cc1	16	i	i	i	14	i	12	i
CCOc1ccc(N2C(=O)Nc3ccc(Br)cc3C2(O)C(=O)NCCCN(C)C)cc1 (configuration not stated)	i	i	i	i	i	nt	nt	nt
CC(=O)Oc1cc2cccc(OC(C)=O)c(=O)c2c(OC(C)=O)c1OC(C)=O	18	nt	i	i	14	25	19	i
CCCOc1ccccc1/C=N/Nc1ccnc(=O)[nH]1	13	i	nt	i	21	100	i	68
O=Nc1ccc(O)c2ncccc12	12	i	0.4	i	12	98	i	i
Cc1nnc(SCC2=C(C(=O)O)N3C(=O)C(NC(=O)c4cccc(F)c4F)C3SC2)s1 (configuration not stated)	i	i	i	i	i	nt	nt	nt
NC(=O)c1ccsc1NC(=O)COC(=O)CCOc1ccccc1	i	i	i	i	i	nt	nt	nt
